This passage reports Potency and outcome results from PubChem BioAssay (Tox21).

Test [1] is described as follows: qHTS assay to identify aromatase inhibitors - cell viability counter screen (AID 743084).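 Also: cells stimulated with testosterone during compound exposure; nearly all actives have a fitted effect of over 55% in size.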 Also: potency is read from the fitted curve at half-maximal effect.
The target in test [2] is Aryl hydrocarbon receptor (Homo sapiens) (UniProt P35869). Briefly: qHTS assay to identify small molecule that activate the aryl hydrocarbon receptor (AhR) signaling pathway (AID 743085). Also: nearly all actives have a fitted effect of over 15% in size. Also: potency is read from the fitted curve at half-maximal effect.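 As to activation: HG2L7.5c1 human HepG2 liver cells with stably integrated DRE-driven firefly reporter; series mostly up to about 70 µM.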 A digest of the protocol:
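A multiplexed format paired cell viability (CellTiter-Fluor fluorescence) with AhR-dependent luciferase output (ONE-Glo luminescence) in the same wells of HepG2 DRE-luc cells after 24 h compound exposure at 37C.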

Test [3] can be described thus: qHTS assay to identify small molecule that activate the aryl hydrocarbon receptor (AhR) signaling pathway - cell viability counter screen (AID 743086). Also: nearly all actives have a fitted effect of over 45% in size. Also: potency is read from the fitted curve at half-maximal effect. The essentials:
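Cytotoxicity counter screen: CellTiter-Fluor signal (30 min, 37 C) in 4000 HepG2 cells/well carrying the DRE-luciferase reporter, following 24 h compound exposure at 37 C.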

The target of test [4] is Peroxisome proliferator-activated receptor gamma (Homo sapiens) (UniProt P37231). Briefly: qHTS assay to identify small molecule agonists of the peroxisome proliferator-activated receptor gamma (PPARg) signaling pathway (AID 743094; active = well fitted activation curve with a large enough effect in the signal ratio in the repeat runs, not every such curve was filed as active; the % refers to the signal ratio). A digest of the protocol: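 Following 5 h plating at 37C, PPARg-bla HEK293H cells receive compound or DMSO for 17 h; fluorescence intensity is recorded after LiveBLAzer B/G loading for 1 h at room temperature.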
Sequence of Peroxisome proliferator-activated receptor gamma (Homo sapiens) (P37231 whole entry, looked up): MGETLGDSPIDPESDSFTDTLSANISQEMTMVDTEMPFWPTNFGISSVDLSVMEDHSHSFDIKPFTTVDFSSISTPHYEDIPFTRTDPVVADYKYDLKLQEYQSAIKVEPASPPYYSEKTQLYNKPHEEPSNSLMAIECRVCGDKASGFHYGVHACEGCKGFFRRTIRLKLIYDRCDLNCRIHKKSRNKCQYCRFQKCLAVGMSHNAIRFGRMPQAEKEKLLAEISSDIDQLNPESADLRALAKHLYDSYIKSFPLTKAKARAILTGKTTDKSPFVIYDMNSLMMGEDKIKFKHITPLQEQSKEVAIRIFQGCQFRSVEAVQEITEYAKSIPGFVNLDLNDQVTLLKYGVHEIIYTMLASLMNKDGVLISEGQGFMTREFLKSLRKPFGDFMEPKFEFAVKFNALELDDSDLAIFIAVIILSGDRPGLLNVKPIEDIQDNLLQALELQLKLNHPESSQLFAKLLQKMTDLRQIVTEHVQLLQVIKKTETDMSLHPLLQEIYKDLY
On the technique in general: Quantitative high-throughput screening tests each substance at several concentrations.

Test [5] shares this target. The test can be described thus: qHTS assay to identify small molecule antagonists of the peroxisome proliferator-activated receptor gamma (PPARg) signaling pathway (AID 743191; calls by dose curve; also: series mostly up to about 63 µM; nearly all actives have a fitted effect of over 30% in size). A digest of the protocol:
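Beta-lactamase reporter under UAS control in HEK293H PPARg-bla cells; compound treatment 17 h at 37C. Read-out: fluorescence intensity after 1 h room-temperature incubation with LiveBLAzer B/G FRET substrate.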

A short description of test [6]: qHTS assay to identify small molecule antagonists of the peroxisome proliferator-activated receptor gamma (PPARg) signaling pathway - cell viability counter screen (AID 743194). Also: nearly all actives have a fitted effect of over 55% in size. A digest of the protocol: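 Viability was measured as CellTiter-Glo luminescence in GeneBLAzer PPARg UAS-bla HEK293H cells. These cells had been exposed 17 h at 37 C to compounds together with rosiglitazone at 50 nM final, with the beta-lactamase readout taken in the same wells.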

A short description of test [7]: qHTS assay for small molecule agonists of the antioxidant response element (ARE) signaling pathway - cell viability counter screen (AID 743203; calls by dose curve; also: nearly all actives have a fitted effect of over 55% in size). A digest of the protocol: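 Compounds in DMSO were pinned onto ARE-bla HepG2 cells plated 5 hrs earlier at 2,000 cells/well. Sixteen hours later at 37C/5% CO2, CellTiter-Glo was added and luminescence measured after 30 min at room temperature.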

The nature of test [8]: qHTS assay for small molecule activators of the heat shock response signaling pathway - cell viability counter screen (AID 743209). Also: nearly all actives have a fitted effect of over 50% in size. A digest of the protocol: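 Counter screen for cytotoxicity in HeLa HSE-bla reporter cells. Treatment was 5 h at 37 C; viability was detected by luminescent ATP assay (CellTiter-Glo) in the same wells as the beta-lactamase read.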
The nature of test [9]: qHTS assay for small molecule activators of the heat shock response signaling pathway (AID 743210; active = well fitted activation curve with a large enough effect in the signal ratio in the repeat runs, with a control signal flat, not every such curve was filed as active; the % refers to the signal ratio;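 also: HeLa cells with beta-lactamase reporter driven by heat shock elements; series mostly up to about 63 µM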). The essentials:
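HeLa HSE-bla cells, overnight plating; cpd in DMSO 5 h, 37 C; LiveBLAzer B/G FRET substrate 2.5 h RT; fluorescence intensity read.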

Test [10] can be described thus: qHTS assay to identify small molecule agonists of the peroxisome proliferator-activated receptor delta (PPARd) signaling pathway - cell viability counter screen (AID 743211). Also: nearly all actives have a fitted effect of over 55% in size. A digest of the protocol: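 Tox21 library compounds, delivered in DMSO, were incubated 17 h with PPARd-bla HEK293H cells; cytotoxicity was taken from CellTiter-Glo luminescence read 30 min after reagent addition.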

Test [11] deals with Peroxisome proliferator-activated receptor delta (Homo sapiens) (UniProt Q03181). The test can be described thus: qHTS assay to identify small molecule agonists of the peroxisome proliferator-activated receptor delta (PPARd) signaling pathway (AID 743212; calls by dose curve). A digest of the protocol:
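HEK293H PPARd-bla cells; 5 h preincubation 37 C/5% CO2; compound (DMSO) 37 C; LiveBLAzer B/G FRET substrate 2 h RT; fluorescence intensity.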

The nature of test [12]: qHTS assay to identify small molecule antagonists of the peroxisome proliferator-activated receptor delta (PPARd) signaling pathway - cell viability counter screen (AID 743213). Also: nearly all actives have a fitted effect of over 50% in size. The essentials:
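Viability counter-screen, qHTS format: PPARd-bla HEK293H, L165041 300 nM final, 17 h compound exposure at 37 C, CellTiter-Glo luminescence after 30 min RT.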

For test [13], the target named is Peroxisome proliferator-activated receptor delta (Homo sapiens) (UniProt Q03181). Briefly: qHTS assay to identify small molecule antagonists of the peroxisome proliferator-activated receptor delta (PPARd) signaling pathway (AID 743215; active = well fitted inhibition curve with a large enough effect in the signal ratio in the repeat runs, not every such curve was filed as active; the % refers to the signal ratio;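 also: cells stimulated with agonist L165041 at 300 nM final during compound exposure; series mostly up to about 62 µM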). The essentials:
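With L165041 present at 300 nM final, compounds were incubated 17 h at 37 C on PPARd UAS-bla HEK293H cells. A FRET-based beta-lactamase substrate was then applied for 2 h at room temperature and fluorescence intensity recorded.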

Test [14] addresses Bile acid receptor (Homo sapiens) (UniProt Q96RI1). The test can be described thus: qHTS assay to identify small molecule antagonists of the farnesoid-X-receptor (FXR) signaling pathway (AID 743217; active = well fitted inhibition curve with a large enough effect in the signal ratio in the repeat runs, not every such curve was filed as active; the % refers to the signal ratio). A digest of the protocol: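 In this cell-based antagonist screen, inhibition of CDCA-driven (50 uM final) UAS-beta-lactamase expression in HEK 293T cells was measured by FRET fluorescence following 16 h compound exposure at 37 °C.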

Test [15] is described as follows: qHTS assay to identify small molecule agonists of the farnesoid-X-receptor (FXR) signaling pathway - cell viability counter screen (AID 743218). Also: nearly all actives have a fitted effect of over 45% in size. The essentials:
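After 16 h at 37 C with test compounds, FXR-bla HEK 293T cells were given LiveBLAzer B/G substrate for 2 h at RT and then CellTiter-Glo; luminescence was taken after 30 min.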

For test [16], the target named is Bile acid receptor (Homo sapiens) (UniProt Q96RI1). The test can be described thus: qHTS assay to identify small molecule agonists of the farnesoid-X-receptor (FXR) signaling pathway (AID 743220; active = well fitted activation curve with a large enough effect in the signal ratio in the repeat runs, not every such curve was filed as active; the % refers to the signal ratio). A digest of the protocol:
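Beta-lactamase reporter under UAS control in GeneBLAzer FXR HEK 293T cells (5000/well) measured with LiveBLAzer FRET substrate after 2 h at room temperature. Compound exposure lasted 16 h at 37C.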

Test [17] is described as follows: qHTS assay to identify small molecule antagonists of the farnesoid-X-receptor (FXR) signaling pathway - cell viability counter screen (AID 743221; active = well fitted cell-killing curve with a large enough effect in the repeat runs, not every such curve was filed as active; also: nearly all actives have a fitted effect of over 50% in size). A digest of the protocol:
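Cytotoxicity is taken from ATP luminescence (CellTiter-Glo, 30 min, room temperature) in FXR-bla HEK 293T cells previously incubated 16 h at 37 C with compound and chenodeoxycholic acid at 50 uM final.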

Test [18] addresses Vitamin D3 receptor (Homo sapiens) (UniProt P11473). The test can be described thus: qHTS assay to identify small molecule agonists of the vitamin D receptor (VDR) signaling pathway (AID 743222; calls by dose curve). A digest of the protocol: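 VDR-bla cells were seeded, left 4 h, treated with compounds in DMSO for 16 h, incubated 2 h at RT with B/G FRET substrate, and read for fluorescence.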
Test [19] has the same target. Briefly: qHTS assay to identify small molecule antagonists of the vitamin D receptor (VDR) signaling pathway (AID 743223; active = well fitted inhibition curve with a large enough effect in the signal ratio in the repeat runs, not every such curve was filed as active; the % refers to the signal ratio). The essentials:
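Quantitative HTS in VDR-bla reporter cells stimulated with 1alpha,25-dihydroxyvitamin D3, 3 nM final. Compound exposure 16 h, 37C, 5% CO2. Read-out: beta-lactamase FRET substrate fluorescence, 2 h RT.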

A short description of test [20]: qHTS assay for small molecule agonists of the antioxidant response element (ARE) signaling pathway (AID 743202; active = well fitted activation curve with a large enough effect in the signal ratio in the repeat runs, not every such curve was filed as active; the % refers to the signal ratio). A digest of the protocol:
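Quantitative high-throughput format in HepG2 cells bearing an integrated ARE-beta-lactamase reporter. Compound exposure lasted 16 h at 37 C, and fluorescence was read 2 h after adding LiveBLAzer B/G substrate at room temperature.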

Several values for one entry are separate records, joined by “and”; a condition that tells them apart may be missing. Equal entries are not always repeated. Results filed as inconclusive are left out. Some compounds were tested as several samples or in several runs, with calls that do not always agree. Activity calls are given as the source filed them. Unless noted, calls follow the shape of the dose curve; as a rule, active = well fitted curve in the direction sought with a large enough effect in the repeat runs; inconclusive = weak or mixed curves; inactive = no such curve, though single readings can be large; an effect the other way counts as inactive or inconclusive.

Sequence of Peroxisome proliferator-activated receptor delta (Homo sapiens) (Q03181 whole entry, looked up): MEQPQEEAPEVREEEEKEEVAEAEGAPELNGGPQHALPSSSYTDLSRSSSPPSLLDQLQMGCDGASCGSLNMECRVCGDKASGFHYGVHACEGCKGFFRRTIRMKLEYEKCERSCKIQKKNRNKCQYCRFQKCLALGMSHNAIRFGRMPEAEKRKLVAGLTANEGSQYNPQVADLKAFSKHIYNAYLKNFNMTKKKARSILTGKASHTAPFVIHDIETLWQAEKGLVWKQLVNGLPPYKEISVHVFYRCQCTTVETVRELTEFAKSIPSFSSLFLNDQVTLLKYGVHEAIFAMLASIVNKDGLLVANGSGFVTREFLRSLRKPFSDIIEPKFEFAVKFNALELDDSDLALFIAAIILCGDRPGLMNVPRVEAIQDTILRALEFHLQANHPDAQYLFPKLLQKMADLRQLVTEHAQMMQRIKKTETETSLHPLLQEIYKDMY
Sequence of Aryl hydrocarbon receptor (Homo sapiens) (P35869 whole entry, looked up): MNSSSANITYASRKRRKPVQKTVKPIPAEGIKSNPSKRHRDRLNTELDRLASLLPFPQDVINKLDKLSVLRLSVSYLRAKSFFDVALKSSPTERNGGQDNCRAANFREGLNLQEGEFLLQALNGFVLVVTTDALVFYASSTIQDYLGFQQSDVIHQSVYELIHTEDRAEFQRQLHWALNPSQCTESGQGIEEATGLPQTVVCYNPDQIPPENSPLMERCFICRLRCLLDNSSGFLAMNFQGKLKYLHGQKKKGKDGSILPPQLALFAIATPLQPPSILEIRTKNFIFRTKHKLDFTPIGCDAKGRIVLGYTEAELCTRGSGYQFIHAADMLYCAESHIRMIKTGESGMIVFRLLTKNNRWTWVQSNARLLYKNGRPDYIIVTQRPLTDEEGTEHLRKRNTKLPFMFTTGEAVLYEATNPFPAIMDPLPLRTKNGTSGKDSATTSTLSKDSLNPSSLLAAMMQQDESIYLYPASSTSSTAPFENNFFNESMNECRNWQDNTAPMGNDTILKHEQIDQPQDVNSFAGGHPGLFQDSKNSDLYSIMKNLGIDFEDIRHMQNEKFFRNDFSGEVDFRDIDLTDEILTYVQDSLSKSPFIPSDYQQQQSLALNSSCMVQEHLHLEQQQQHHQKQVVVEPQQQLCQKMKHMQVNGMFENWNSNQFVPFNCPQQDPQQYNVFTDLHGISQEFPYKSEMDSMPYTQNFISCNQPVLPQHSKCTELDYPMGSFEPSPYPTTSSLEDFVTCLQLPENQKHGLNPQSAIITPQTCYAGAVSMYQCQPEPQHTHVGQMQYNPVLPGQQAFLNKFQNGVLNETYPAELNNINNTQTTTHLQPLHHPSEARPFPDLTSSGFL
Sequence of Bile acid receptor (Homo sapiens) (Q96RI1 whole entry, looked up): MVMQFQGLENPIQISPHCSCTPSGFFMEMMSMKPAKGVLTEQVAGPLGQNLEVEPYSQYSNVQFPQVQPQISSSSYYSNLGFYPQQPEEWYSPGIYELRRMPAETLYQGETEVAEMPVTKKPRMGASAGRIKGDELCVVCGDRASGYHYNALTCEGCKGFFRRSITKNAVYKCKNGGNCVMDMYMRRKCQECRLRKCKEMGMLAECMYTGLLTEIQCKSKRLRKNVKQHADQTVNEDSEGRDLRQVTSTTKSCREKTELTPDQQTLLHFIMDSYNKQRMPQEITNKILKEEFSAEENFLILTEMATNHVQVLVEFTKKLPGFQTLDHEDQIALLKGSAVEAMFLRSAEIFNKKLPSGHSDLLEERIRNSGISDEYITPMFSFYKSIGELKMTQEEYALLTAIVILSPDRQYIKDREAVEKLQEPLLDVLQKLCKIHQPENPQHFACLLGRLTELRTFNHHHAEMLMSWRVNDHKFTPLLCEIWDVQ
Sequence of Vitamin D3 receptor (Homo sapiens) (P11473 whole entry, looked up): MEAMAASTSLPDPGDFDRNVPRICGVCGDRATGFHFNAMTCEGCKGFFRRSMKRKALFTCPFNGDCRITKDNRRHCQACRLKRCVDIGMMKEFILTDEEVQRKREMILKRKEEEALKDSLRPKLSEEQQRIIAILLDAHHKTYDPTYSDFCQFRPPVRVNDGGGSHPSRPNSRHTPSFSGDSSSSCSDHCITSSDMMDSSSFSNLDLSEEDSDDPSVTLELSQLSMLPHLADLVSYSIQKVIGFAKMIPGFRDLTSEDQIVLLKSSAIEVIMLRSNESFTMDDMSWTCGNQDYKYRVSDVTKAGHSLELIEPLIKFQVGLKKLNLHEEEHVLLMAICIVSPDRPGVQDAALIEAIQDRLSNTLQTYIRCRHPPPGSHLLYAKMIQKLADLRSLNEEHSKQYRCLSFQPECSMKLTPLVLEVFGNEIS

As to `Cc1cnc(NC(=O)C2=C(O)c3ccccc3S(=O)(=O)N2C)s1`, the Potency result in test [1], in [3], in [4], in test [5], in [6] and in [7] was “inactive” each time. In addition, the Potency result in [10], in test [12], in [14] and in test [15] was “inactive” in each case. Besides, the Potency result in test [2] was “inactive and 61.1 µM (active)”. For the same compound, the result in test [8], in test [9], in test [11], in [13], in test [16] and in test [17] was inactive.

As to `CO[C@H]1C=CO[C@@]2(C)Oc3c(C)c(O)c4c(O)c(c(/C=N/N5CCN(C)CC5)c(O)c4c3C2=O)NC(=O)/C(C)=C\C=C[C@H](C)[C@H](O)[C@@H](C)[C@@H](O)[C@@H](C)[C@H](OC(C)=O)[C@@H]1C`, the Potency in test [1] is 23.7 µM (active) and 15.4 µM (active) and 15.5 µM (active); in test [3] it was 29.8 µM (active) and 27.4 µM (active) and 15.5 µM (active). For the same compound, the Potency result in test [2], in [4], in test [6], in test [7], in test [10] and in test [12] was “inactive” each time. Further, the Potency entry in test [15] and in test [19] was “inactive” throughout. In addition, the compound was classed as inactive in test [8], in test [9], in [11], in test [17] and in test [18].

For `C[C@]12CC[C@@H]3c4ccc(O)cc4C[C@@H](CCCCCCCCCS(=O)CCCC(F)(F)C(F)(F)F)[C@H]3[C@@H]1CC[C@@H]2O` (some centres undefined), the Potency entry in test [1], in test [2], in [3], in test [4], in test [5] and in test [6] was “inactive” in each case. Moreover, the Potency entry in test [7], in [15] and in test [19] was “inactive” each time. Further, the outcome in test [8], in test [9], in test [11], in test [16], in test [17] and in test [18] was inactive.

On to `NC(=O)c1ccc([N+](=O)[O-])cc1Cl`, for which the Potency result in [1], in [3], in [4], in [5], in [6] and in [20] was “inactive” in each case. Besides, the Potency result in test [7], in test [10], in test [12], in test [14], in [15] and in test [19] was “inactive” in each case. For the same compound, the outcome in [8], in [9], in test [11], in test [16], in test [17] and in [18] was inactive.

Turning to `O=C1OC(c2ccc(O)cc2)(c2ccc(O)cc2)c2ccccc21`, the Potency result in test [1], in [3], in test [4], in test [6], in test [7] and in [10] was “inactive” in each case. Further, the Potency entry in test [12], in test [15] and in test [19] was “inactive” throughout. Further, the compound was classed as inactive in [8], in test [9], in test [17] and in test [18].

On to `c1ccc2[nH]c(-c3cscn3)nc2c1`, for which the Potency entry in test [1], in test [3], in [4], in test [5], in test [6] and in [20] was “inactive” each time. The Potency entry in test [7], in test [10], in test [12], in test [14], in test [15] and in [19] was “inactive” each time. Further, the compound was classed as inactive in [8], in [9], in test [11], in test [13], in test [16] and in [17]. Moreover, the result in test [18] was inactive.

In the case of `CCc1cc(C(N)=S)ccn1`, the Potency entry in [3], in [6], in test [7], in test [10], in test [12] and in test [15] was “inactive” throughout. Moreover, the Potency result in [19] was “inactive”. Also, the result in test [8], in test [9], in test [17] and in [18] was inactive.

In the case of `CCCCOCCOCCSC#N`, the Potency result in test [1], in [2], in test [3], in test [4], in test [6] and in [20] was “inactive” throughout. The Potency entry in test [7], in test [10], in test [12], in [15] and in [19] was “inactive” each time. For the same compound, the compound was called inactive in [8], in test [11], in test [13], in test [17] and in [18].
